# In PubChem BioAssay (NCI):
# About 79,000 compounds went through this panel and 15% of them were active in at least one assay; those are over-represented in the sample as a whole. Unmarked numbers belong to inactive results. Active and inactive are the calls of the source. Cut-off read from the data, not from the text of the source: active = growth inhibition above about 70%; inactive = the rest.
# Key:
# [1] = NCI Yeast Anticancer Drug Screen. Data for the rad50 strain (AID 155);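 note: 0% = growth of vehicle-only cultures of the same strain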; conditions: S. cerevisiae rad50 strain growth inhibition, stronger effect = higher value
# Outline: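 Inhibition values express reduced yeast growth in compound-treated cultures relative to vehicle-treated controls.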
# [2] = NCI Yeast Anticancer Drug Screen. Data for the mec2-1 strain (AID 157); conditions: S. cerevisiae mec2-1 strain, stronger effect = higher value
# Outline: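 Compounds were applied to mec2-1 yeast cells. Their growth was then compared with that of vehicle-treated cultures to give growth inhibition.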
# [3] = NCI Yeast Anticancer Drug Screen. Data for the sgs1 mgt1 strain (AID 161);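 note: 0% = growth of cultures given vehicle only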; conditions: S. cerevisiae sgs1 mgt1 strain, stronger effect = higher value
# Outline: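 This yeast growth screen uses a strain with defined DNA-repair lesions; compound-treated growth is compared with vehicle-treated growth.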
# [4] = NCI Yeast Anticancer Drug Screen. Data for the cln2 rad14 strain (AID 165);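 note: 0% = growth equal to vehicle treated cultures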; conditions: S. cerevisiae cln2 rad14 strain, stronger effect = higher value
# Outline: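 Strain: cln2 rad14 yeast, altered in cell cycle control and DNA damage repair. Read-out: growth inhibition vs vehicle.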
# [5] = NCI Yeast Anticancer Drug Screen. Data for the bub3 strain (AID 167); conditions: S. cerevisiae bub3 mutant strain, stronger effect = higher value
# Outline: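 Steps: expose the mutant yeast strain to compound; grow alongside vehicle-treated cultures; measure growth; express inhibition against the vehicle cultures.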
# [6] = NCI Yeast Anticancer Drug Screen. Data for the mlh1 rad18 strain (AID 175); conditions: S. cerevisiae mlh1 rad18 strain growth inhibition, stronger effect = higher value
# Outline: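 A repair-deficient yeast strain is exposed to test compound, and growth is scored relative to vehicle-treated controls.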
# [7] = at 5.0 µM (retest, dose inferred, filed as 0.5)
# [8] = at 50.0 µM (retest, dose inferred, filed as 5.0)
Compound,"growth inhibition [1, 7]","growth inhibition [1, 8]",growth inhibition ([1]; at 50.0 µM),"growth inhibition [2, 7]","growth inhibition [2, 8]",growth inhibition ([2]; at 50.0 µM),"growth inhibition [3, 7]","growth inhibition [3, 8]",growth inhibition ([3]; at 50.0 µM),"growth inhibition [4, 7]","growth inhibition [4, 8]",growth inhibition ([4]; at 50.0 µM),"growth inhibition [5, 7]","growth inhibition [5, 8]",growth inhibition ([5]; at 50.0 µM),"growth inhibition [6, 7]","growth inhibition [6, 8]",growth inhibition ([6]; at 50.0 µM)
Oc1ccc(N=Nc2ccccc2)cc1,13%,97% (active),98.5% (active),5%,99% (active),99.5% (active),-6%,64%,99.3% (active),-1%,98% (active),98.1% (active),4%,98% (active),98.8% (active),9%,98% (active),99.2% (active)
CCOC(=O)C(C(=O)O)(C(c1ccccc1)c1ccccc1)C(c1ccccc1)c1ccccc1,97% (active),98% (active),98.5% (active),100% (active),100% (active),99.5% (active),98% (active),99% (active),98.4% (active),98% (active),99% (active),98.9% (active),98% (active),98% (active),98.3% (active),99% (active),99% (active),99% (active)
Nc1nc(Cc2ccccc2)nc(Cc2ccccc2)c1-c1ccccc1,25%,97% (active),96.4% (active),-2%,98% (active),96.5% (active),6%,98% (active),96.8% (active),4%,95% (active),94.1% (active),15%,98% (active),96% (active),4%,97% (active),95.6% (active)
c1csc(-c2nnc(C34CC5CC(CC(C5)C3)C4)o2)c1,-31%,93% (active),61.5%,-12%,95% (active),55.3%,-24%,97% (active),83.3% (active),-2%,76% (active),7.3%,-10%,98% (active),86.3% (active),-12%,98% (active),65.3%
NC1CCCCC1N.O=S(=O)([O-])CCCN1CCOCC1.O=S(=O)([O-])CCCN1CCOCC1.[Pt+4],-12%,89% (active),99% (active),-6%,73% (active),98.9% (active),0%,87% (active),99% (active),-14%,58%,99% (active),10%,92% (active),98.6% (active),20%,98% (active),99.2% (active)
O=C1C2C3CCC(O3)C2C(=O)N1c1cccc2ccccc12 (configuration not stated),-1%,-27%,-1.2%,-5%,-5%,8.15%,-3%,1%,49%,0%,1%,-7.35%,0%,7%,-10.4%,0%,5%,8.3%
O=C1CC(c2ccccc2)NN1 (configuration not stated),-108%,92% (active),90.9% (active),-42%,94% (active),90.5% (active),-51%,89% (active),69.8%,-62%,93% (active),87.8% (active),-71%,87% (active),88.2% (active),-114%,93% (active),86.5% (active)
CN(C)C(=O)c1cc(Cl)cc(-c2ccccc2)c1O,1%,67%,40.5%,1%,74% (active),32.1%,-1%,68%,46.1%,-5%,38%,-6.75%,1%,86% (active),60.2%,1%,93% (active),78.8% (active)
Cc1ccc(Nc2nc(C)c(C(/C=C/c3ccc4c(c3)OCO4)=N/Nc3ccc([N+](=O)[O-])cc3[N+](=O)[O-])s2)c([N+](=O)[O-])c1,43%,43%,53.5%,36%,36%,69%,37%,37%,89.5% (active),23%,23%,68.2%,33%,33%,67.7%,37%,37%,81.7% (active)
